A short description of test [1]: inhibitors of TNFa-induced NFkB p65 translocation, primary screen, imaging, HUVEC, MLSMR starter and 10KST1 sets (AID 438;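 active = inhibition above 20% together with a positive visual image hit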;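 note: compound added about 3h40 before a 20 min TNFalpha stimulation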;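 for inhibition: signal is the nuclear over cytoplasmic p65 intensity ratio per well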). To be noted: HUVEC TNFa-induced p65 nuclear translocation; cell count: measured here: nuclei count (cytotoxicity indicator), at 2.08 µM; inhibition: at 2 µM, stronger effect = higher value, 0% TNFa-plus-vehicle, 100% no-TNFa wells.
The nature of test [2]: reduction of polyQ htt aggregates in cells – imaging, exon1htt(103Q)mCFP cells, high-content imaging, primary screen (AID 483).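 For nuclei count: percent of the per-plate median nuclei count of sample wells.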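 Note: compound exposure lasted 3 days before fixation.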 To be noted: exon1htt(103Q)mCFP cell line, aggregate imaging, at 2 µM; inhibition of aggregation: stronger effect = higher value; nuclei count: measured here: cell count, toxicity.
The nature of test [3]: endothelial E-selectin expression blockers – imaging, HUVEC, immunofluorescence, MLSMR starter and 10KST1 sets, primary screen (AID 487;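 active = visually confirmed hit in the image check and inhibition above 20%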;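 for inhibition: signal is fraction of cell area covered by stained E-selectin grains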;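 for nuclei count: 100% = median nuclei count of all wells on the same plate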). To be noted: HUVEC TNFalpha-induced E-selectin immunofluorescence imaging, at 2 µM; inhibition: stronger effect = higher value; nuclei count: measured here: cell number, toxicity.
Test [4] has as its target Voltage-gated potassium channel subunit beta-2 (Rattus norvegicus) (UniProt P62483). Kind of test: inhibitors of rat Kvbeta2 reductase activity – biochemical, NADPH fluorescence, primary screen (AID 622;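 active = fluorescence slope higher than the sample average by over 3 SD, cut at about -0.22 in these data, passing the limit was not always enough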;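 note: slope of raw intensity against log time taken from 70 to 1610 s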). To be noted: recombinant KvBeta, 4-cyanobenzaldehyde reduction, at 10 µM, stronger effect = higher value.
For test [5] the target is unchanged. The experiment in a line: enhancers of rat Kvbeta2 NADPH turnover – biochemical, NADPH fluorescence, primary screen (AID 623;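 active = NADPH fluorescence slope more negative than the mean of all samples by about 3 SD, 99.7% confidence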;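 note: fluorescence intensity change per second fitted from 20 to 320 s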). To be noted: Recombinant KvBeta, NADPH fluorescence decrease slope, 10 min; at 10 µM; stronger effect = lower value.
In test [6] the target is Alpha-2C adrenergic receptor (Homo sapiens) (UniProt P18825). The experiment in a line: compounds altering alpha2C-coupled GIRK flux – cell-based, HEK293 alpha2C/GIRK1/2, thallium flux, primary screen (AID 624;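 active = fluorescence slope after compound addition differing from the mean of all screened samples at 99.7% confidence, in either direction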;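 note: slope of fluorescence ratio to pre-addition baseline per second over 15 to 24 s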). To be noted: thallium flux BTC fluorescence, at 10 µM, actives lie on both sides.
Sequence of Alpha-2C adrenergic receptor (Homo sapiens) (P18825 whole entry, looked up): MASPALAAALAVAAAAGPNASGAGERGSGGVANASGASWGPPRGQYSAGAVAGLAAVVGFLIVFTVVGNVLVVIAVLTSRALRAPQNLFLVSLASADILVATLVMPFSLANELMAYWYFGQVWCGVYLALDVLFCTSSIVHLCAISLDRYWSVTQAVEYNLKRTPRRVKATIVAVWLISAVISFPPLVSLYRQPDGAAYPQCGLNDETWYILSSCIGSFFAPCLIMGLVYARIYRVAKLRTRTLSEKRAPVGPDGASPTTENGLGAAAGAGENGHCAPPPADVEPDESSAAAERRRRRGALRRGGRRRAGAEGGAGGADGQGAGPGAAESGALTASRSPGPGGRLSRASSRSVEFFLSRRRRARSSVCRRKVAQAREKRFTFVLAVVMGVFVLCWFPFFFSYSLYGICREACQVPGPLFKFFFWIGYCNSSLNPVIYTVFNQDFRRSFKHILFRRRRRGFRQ
Test [7] in a line: blockers of RIG-like receptor reporter activation – cell-based, Sendai virus stimulus, luciferase, 10K MLSCN set, TLR/RLR signaling modifier project, primary screen (AID 602276;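 active = inhibition at or above 50% at 10 µM; inactive = inhibition below 50%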;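 note: firefly luciferase from ISG56 promoter only with Renilla not read in this screen; 0% = Sendai virus plus DMSO and 100% = medium plus DMSO without virus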). To be noted: HEK293 RL24 IRF3 luciferase reporter, at 10 µM, stronger effect = higher value. (In general: A reporter such as luciferase makes a cellular process visible.)
The nature of test [8]: TLR3 IRF3 reporter activation blockers – cell-based, poly I:C stimulus, luciferase, 10K MLSCN set, primary screen (AID 602277;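 active = inhibition of the reporter signal at or above 50%; inactive = inhibition below 50%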). To be noted: HEK293-TLR3 RL24 IRF3 luciferase reporter, at 10 µM, stronger effect = higher value.

The text below walks through data of PubChem BioAssay.

One may read the inhibition as the drop in the measured response relative to a control, in per cent.

Calls of active or inactive are those of the source.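 Rule for the calls, unless noted: active = visual image review flags a hit and inhibition of aggregation exceeds 20%; inconclusive = visual hit but inhibition at or below 20%; inactive = no hit on visual image review.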

Sequence of Voltage-gated potassium channel subunit beta-2 (Rattus norvegicus) (P62483 whole entry, looked up): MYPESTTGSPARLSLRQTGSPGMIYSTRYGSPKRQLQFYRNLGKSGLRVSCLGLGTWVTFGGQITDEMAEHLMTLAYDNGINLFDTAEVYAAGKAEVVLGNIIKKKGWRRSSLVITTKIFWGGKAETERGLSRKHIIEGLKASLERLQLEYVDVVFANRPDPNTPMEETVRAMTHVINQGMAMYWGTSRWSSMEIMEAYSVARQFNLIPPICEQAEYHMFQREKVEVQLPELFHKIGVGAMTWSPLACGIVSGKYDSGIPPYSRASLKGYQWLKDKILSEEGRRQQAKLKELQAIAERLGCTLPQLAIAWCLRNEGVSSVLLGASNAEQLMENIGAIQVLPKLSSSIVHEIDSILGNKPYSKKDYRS

For the compound `Cc1ccccc1-n1c(SCc2c(C)noc2C)nnc1-c1ccncc1`, the cell count in test [1] was 741. For the same compound, the inhibition is -2.4% (inactive) in test [1], -87% (inactive) in test [3], 6.71% (inactive) in test [7] and 30.2% (inactive) in test [8]. Further, the inhibition of aggregation in test [2] was -10.7% (inactive). For the same compound, the values for the nuclei count in test [2] and in test [3] were 103% and 115%, respectively. The fluorescence slope in test [4] was -0.304 (inactive). For the same compound, in test [5], the NADPH fluorescence slope is -5.4e-05 (inactive). In addition, in test [6], the slope is 0.00424 (inactive).
With `Cc1nn(C(=O)c2cc3sccc3[nH]2)c(C)c1C`, the cell count in test [1] amounted to 574. Also, the inhibition was -11.9% (inactive) in test [1], -65.4% (inactive) in test [3], -8.25% (inactive) in test [7] and -82.9% (inactive) in test [8]. Also, the inhibition of aggregation in test [2] was 0.1% (inactive). Also, the nuclei count in test [2] came out at 95.1%; in test [3], 104%. In test [4], the fluorescence slope is -0.416 (inactive). Moreover, the NADPH fluorescence slope in test [5] is -2.7e-05 (inactive). Besides, the slope in test [6] was 0.00333 (inactive).
Regarding `CCC1Oc2ccc(C)cc2N(CC(=O)N(Cc2cccnc2)Cc2ccc(C)o2)C1=O` (centres undefined), the cell count in test [1] was determined as 685. The inhibition in test [1] is -5.5% (inactive); in test [3] it was -9.6% (inactive); in test [7], 17.7% (inactive); in test [8], 24.3% (inactive). Further, in test [2], the inhibition of aggregation is 13.1% (inactive). Further, the nuclei count amounted to 93.4% in test [2] and 103% in test [3]. For the same compound, in test [4], the fluorescence slope was -0.599 (inactive). For the same compound, the NADPH fluorescence slope in test [5] is -5e-05 (inactive). The slope in test [6] was 0.00383 (inactive).
Take `COc1ccc(OC)c(S(=O)(=O)Nc2ccccc2SC)c1`: the cell count in test [1] stood at 623. Moreover, the inhibition is -5% (inactive) in test [1], 20.9% (inactive) in test [3], 21% (inactive) in test [7] and 24% (inactive) in test [8]. Besides, the inhibition of aggregation in test [2] is 20% (inactive). The nuclei count in test [2] came out at 96.7%; in test [3] it was 85.2%. Moreover, the fluorescence slope in test [4] was -0.486 (inactive). Moreover, in test [5], the NADPH fluorescence slope was -3.4e-05 (inactive). In test [6], the slope is 0.00443 (inactive).
Regarding `CCC1CCCCN1C(=O)CSc1nnc(-c2ccc(OC)cc2)o1` (centres undefined), the cell count in test [1] came to 599. The inhibition in test [1] was -4.4% (inactive); in test [3], -27.4% (inactive); in test [7] it was -5.53% (inactive); in test [8], -21.5% (inactive). The inhibition of aggregation in test [2] was 20.5% (inactive). For the same compound, the nuclei count in test [2] was determined as 96.8%; in test [3] it was 113%. The fluorescence slope in test [4] was -0.539 (inactive). For the same compound, the NADPH fluorescence slope in test [5] was 3e-05 (inactive). Moreover, the slope in test [6] is 0.0067 (inactive).
For `CCC(C)NC(=O)CC1Oc2ccc(C)cc2NC1=O` (centres undefined), in test [1], the cell count was 585. Besides, the inhibition in test [1] was -2% (inactive); in test [3], -116% (inactive); in test [7], 2.24% (inactive); in test [8], 22.9% (inactive). Also, the inhibition of aggregation in test [2] is 9.7% (inactive). Also, the nuclei count in test [2] is 100%; in test [3], 126%. Also, the fluorescence slope in test [4] was -0.56 (inactive). Further, the NADPH fluorescence slope in test [5] was -1.5e-05 (inactive). For the same compound, the slope in test [6] was 0.00629 (inactive).
For the compound `CCOC(=O)c1cc2c(=O)n3ccccc3nc2n(Cc2ccccc2)c1=N`, the cell count in test [1] was 913. Further, the inhibition in test [1] was 11.3% (inactive); in test [3], -109% (inactive); in test [7] it was 6.32% (inactive); in test [8], 33.2% (inactive). Also, in test [2], the inhibition of aggregation was 19.9% (inactive). Further, the nuclei count in test [2] was 102%; in test [3], 117%. In addition, the fluorescence slope in test [4] is -0.364 (inactive). Further, the NADPH fluorescence slope in test [5] is -2.8e-05 (inactive). Further, the slope in test [6] is 0.00332 (inactive).
Take `COc1cc(-c2noc(-c3ccccc3C(=O)NCc3ccco3)n2)cc(OC)c1OC`: the cell count in test [1] stood at 654. Also, the inhibition in test [1] was -5.4% (inactive); in test [3], -111% (inactive); in test [7] it was 14.7% (inactive); in test [8], 31.9% (inactive). Besides, the inhibition of aggregation in test [2] was -4% (inactive). For the same compound, the nuclei count in test [2] is 112%; in test [3] it was 156%. Besides, the fluorescence slope in test [4] is -0.59 (inactive). For the same compound, the NADPH fluorescence slope in test [5] is -4.7e-05 (inactive). In addition, in test [6], the slope was 0.00612 (inactive).
As to `Fc1ccccc1Cn1nnc2c(-n3ccnc3)ncnc21`, the cell count in test [1] was 573. In addition, the inhibition was -1.6% (inactive) in test [1], -55.2% (inactive) in test [3], -9.4% (inactive) in test [7] and -13.8% (inactive) in test [8]. Moreover, the inhibition of aggregation in test [2] was -7.5% (inactive). The nuclei count in test [2] stood at 103%; in test [3], 106%. The fluorescence slope in test [4] was -0.519 (inactive). The NADPH fluorescence slope in test [5] was 3.6e-05 (inactive). In addition, in test [6], the slope is 0.00439 (inactive).
Turning to `CC(C)Cn1c(CN2CCN(c3ccccc3F)CC2)nc2c1c(=O)[nH]c(=O)n2C`, in test [1], the cell count was determined as 664. The inhibition in test [1] is -7.7% (inactive); in test [3], -7.3% (inactive); in test [7], 10.6% (inactive); in test [8], 19.7% (inactive). In addition, in test [2], the inhibition of aggregation was -8.3% (inactive). For the same compound, the results for the nuclei count in test [2] and in test [3] were 101% and 103%, respectively. Besides, the fluorescence slope in test [4] is -0.521 (inactive). For the same compound, the NADPH fluorescence slope in test [5] is -3.3e-05 (inactive). For the same compound, the slope in test [6] is 0.00688 (inactive).
On to `CCCc1nnc2n1N=C(c1ccc(-c3cc(Cl)ccc3Cl)o1)CS2`, for which, in test [1], the cell count came to 248. Also, the inhibition in test [1] is 6.2% (inactive); in test [3], 17.1% (inactive); in test [7], 8.08% (inactive); in test [8], 29.1% (inactive). Besides, the inhibition of aggregation in test [2] is 4.8% (inactive). Further, the nuclei count in test [2] stood at 100%; in test [3] it was 89%. Further, the fluorescence slope in test [4] was -0.447 (inactive). For the same compound, the NADPH fluorescence slope in test [5] is -5.1e-05 (inactive). Further, in test [6], the slope is 0.00311 (inactive).
`COc1nc(OC)nc(N2CCC(C(=O)NCc3cccs3)CC2)n1`: in test [1], the cell count stood at 559. Besides, the inhibition is -15% (inactive) in test [1], -1.7% (inactive) in test [3], -3.8% (inactive) in test [7] and -2.92% (inactive) in test [8]. The inhibition of aggregation in test [2] is -22.8% (inactive). For the same compound, the nuclei count in test [2] was determined as 112%; in test [3] it was 107%. For the same compound, in test [4], the fluorescence slope was -0.528 (inactive). Also, the NADPH fluorescence slope in test [5] was -4.4e-05 (inactive). For the same compound, the slope in test [6] is 0.00626 (inactive).
`CCN(CC)c1nc2nonc2nc1N(CC)CC`: the cell count in test [1] came out at 314. The inhibition in test [1] was -11.8% (inactive); in test [3], -12.1% (inactive); in test [7], 14.3% (inactive); in test [8], 21.8% (inactive). In addition, the inhibition of aggregation in test [2] was -1.5% (inactive). Besides, the values for the nuclei count in test [2] and in test [3] were 100% and 94.7%, respectively. Further, the fluorescence slope in test [4] was -0.446 (inactive). For the same compound, the NADPH fluorescence slope in test [5] was -5.6e-05 (inactive). The slope in test [6] is 0.00553 (inactive).
In the case of `CCOc1ccc(NC(=O)CN(c2cc(C)cc(C)c2)S(=O)(=O)c2c(C)noc2C)cc1`, the cell count in test [1] came to 785. Besides, the inhibition is -1.1% (inactive) in test [1], -14.8% (inactive) in test [3], 13.8% (inactive) in test [7] and -22.3% (inactive) in test [8]. Further, in test [2], the inhibition of aggregation was 23.6% (inactive). For the same compound, the nuclei count in test [2] was found to be 99.2%; in test [3], 105%. Besides, in test [4], the fluorescence slope was -0.574 (inactive). Also, the NADPH fluorescence slope in test [5] is 1.1e-05 (inactive). Besides, the slope in test [6] was 0.0058 (inactive).
